Screening data deposited in PubChem BioAssay by National Center for Advancing Translational Sciences (NCATS).
This is one part of a sample in which hits are shown more often than they occur.
AmpC inh detg: qHTS Inhibitors of AmpC Beta-Lactamase (assay with detergent) | AmpC hydrolysis of nitrocefin, absorbance 480 nm, 0.01% Triton | Potency, µM (series often up to 114 µM), without a hit: top-dose activity change, negative = inhibition, most hits filed as inhibitors | 370,000 compounds, 0.041% hits | AID 485294, 2010;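 note: potency is the fitted concentration of half-maximal effect; 0% = no-compound wells and -100% = no-enzyme wells; nearly all actives have a fitted effect of over 25% in size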
Target sequence (P00811 whole entry, looked up): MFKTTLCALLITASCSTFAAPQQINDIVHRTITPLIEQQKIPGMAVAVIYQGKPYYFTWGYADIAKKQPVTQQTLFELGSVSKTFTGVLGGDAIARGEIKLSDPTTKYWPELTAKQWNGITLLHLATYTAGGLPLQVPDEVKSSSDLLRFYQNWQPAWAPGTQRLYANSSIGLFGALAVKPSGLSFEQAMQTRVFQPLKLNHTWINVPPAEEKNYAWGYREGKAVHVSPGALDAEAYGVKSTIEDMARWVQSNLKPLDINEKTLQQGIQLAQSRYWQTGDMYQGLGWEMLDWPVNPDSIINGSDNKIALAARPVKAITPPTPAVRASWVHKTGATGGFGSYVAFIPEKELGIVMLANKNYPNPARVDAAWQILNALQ
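AmpC (5.3 nM in the dispensed reagent) in 20 mM phosphate pH 7.0 with 0.01% (detergent screen) or 0.0001% Triton X-100 was preincubated with compounds for 15 min at room temperature. Nitrocefin was then added from an 800 uM solution, and hydrolysis was followed at 480 nm.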
NS1 function inh: qHTS Assay for Inhibitors of Influenza NS1 Protein Function; Potency, µM (top dose mostly 46.1 µM), inactives show at the highest dose activity, positive = more growth; 270,000 compounds, 0.4% hits; calls by dose curve; note: potency is the fitted concentration of half-maximal effect; actives are rising curves; nearly all actives have a fitted effect of over 50% in size
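Read-out: OD600 growth recovery of NS1-expressing budding yeast. Cells grown overnight at 30C in -URA glucose medium, washed, resuspended and diluted 1:100 in 2% galactose assay medium, pH 6.0. Same strain lacking NS1 served as positive control.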
Shiga toxin inh: A qHTS for Small Molecule Inhibitors of Shiga Toxin; Vero cells, Shiga toxin protein synthesis inhibition reporter; 290,000 compounds, 9.2% hits; inhibition, % at 38.7 µM; in the data active = inhibition mostly above about 28%, no sharp cut-off; inactive = mostly below about 43%; note: 0% is about no effect
CHX counter-1: Cycloheximide Counterscreen for Small Molecule Inhibitors of Shiga Toxin | cell reporter, cycloheximide protein synthesis inhibition counterscreen | max response, % | 300,000 compounds, 12% hits; in the data active = max response mostly above about 13%, no sharp cut-off; inactive = mostly below about 14%; note: read at 38.3 µM for the half of the compounds with a filed dose; 0% is about no effect
AmpC no deterg: qHTS Inhibitors of AmpC Beta-Lactamase (assay without detergent); P00811; AmpC nitrocefin hydrolysis, absorbance 480 nm, 0.0001% Triton; Potency, µM (doses to about 57.1 µM), for inactives: top-dose activity change, negative = inhibition, hits mostly inhibitors; 330,000 compounds, 0.52% hits; AID 485341, 2010;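 note: potency is the fitted concentration of half-maximal effect; plate controls were no compound for no effect and no enzyme for full effect; nearly all actives have a fitted effect of over 20% in size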
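AmpC (5.3 nM in the dispensed reagent) in 20 mM phosphate pH 7.0 with 0.01% (detergent screen) or 0.0001% Triton X-100 was preincubated with compounds for 15 min at room temperature. Nitrocefin was then added from an 800 uM solution, and hydrolysis was followed at 480 nm.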
CHX counter-2: Cycloheximide Counterscreen for Small Molecule Inhibitors of Shiga Toxin (Confirmatory); shares compounds with Shiga toxin inh; Cycloheximide counterscreen, protein synthesis reporter, Shiga toxin assay; Potency, µM (titrated, usually from 38.3 µM), for inactives: at the highest dose activity (activation), actives largely listed as activators; 510 compounds, 3% hits; calls by dose curve; note: potency is the fitted concentration of half-maximal effect; 0% is about no effect
* marks the source's active call; other numbers are inactive results; ? = inconclusive; . = no result shown; [ ] = remark or other dose. Unless noted, calls come from the whole dose curve; as a rule, active = well fitted curve in the direction sought with a large enough effect; inconclusive = small, poorly fitted or top-dose-only effect, or another doubt; inactive = no such curve, though single readings can be large; an effect the other way counts as inactive or inconclusive.

SMILES	AmpC inh detg	NS1 function inh	Shiga toxin inh	CHX counter-1	AmpC no deterg	others
CCc1ccccc1N(c1nc(-c2ccc(OC)c(OC)c2)no1)c1nc(-c2ccc(OC)c(OC)c2)no1	-3%	.	.	.	.
Cc1nnc(SCCC(=O)Nc2nc(-c3ccccc3)ns2)s1	6%	-94%	22	11	.
CCOC(=O)C(C)n1cnc2sc3c(c2c1=O)CCC3 (stereo unspecified)	?	11%	-11	-7	-11%
C/C(=N\NC(=O)Cn1ccc(C(F)(F)F)n1)c1ccc2c(c1)OCO2	-5%	5%	28	7	-10%
O=C(O)c1ccc(COc2ccc([N+](=O)[O-])cc2)o1	0%	-1%	26	11	-21%
COCCCn1c(SCC(=O)OC2CCCCC2)nnc1-c1ccco1	-11%	-4%	19	17*	23%
Cc1ccc2cc3c(N)c(C(=O)N4CCOCC4)sc3nc2c1	?	7%	103*	30*	-2%
N#Cc1ccccc1NC(=O)COC(=O)c1ccc2c(c1)OCCO2	?	-12%	29	19*	-28%
COCCNC(=S)N/N=C(\C)c1ccccc1O	-1%	-2%	94*	31*	1%
Cc1ccc(Cl)cc1N1CCN(C(=O)c2cc(S(=O)(=O)N3CCCC3)c[nH]2)CC1	-5%	.	.	.	.
Cc1ccc(Cl)cc1NC(=O)COC(=O)c1ccc(COc2ccc3c(C)cc(=O)oc3c2)cc1	0%	-13%	39*	-1	-39%	CHX counter-2=2%
CC(C)C(=O)Nc1cccc(C(=O)Nc2nnc(CC(C)(C)C)s2)c1	28%	.	.	.	.
CCn1c(SCC(=O)O)nnc1-c1ccc2[nH]c(C)c(C)c2c1	?	16%	27*	14	-14%	CHX counter-2=5%
Cc1ccc(NC(=O)C2C3C=CC4(O3)C2C(=O)N(CCCN2CCCCC2)C4C(=O)NC2CCCCC2)cc1C (stereo unspecified)	?	-10%	3	-5	13%
CCOC(=O)CN1C(=O)C(C)(C)Oc2ccc(C(=O)NC(C)(C)CC)cc21	-11%	-6%	9	22*	10%
O=C(N/N=C/c1ccncc1)c1nc2ccccc2c(=O)[nH]1	-3%	0%	32	17*	-12%
O=C1CC(c2ccccc2)Cc2[nH]c(=O)c(-c3nc(-c4ccc(Cl)cc4)cs3)cc21 (stereo unspecified)	15%	.	.	.	.
CC(C)(C)c1ccc(C(=O)N2CCC(C(=O)NC3CCCCCC3)CC2)cc1	-8%	11%	77	12	67%
COc1ccccc1C/C(N)=N/OC(=O)c1ccc2c(c1)OCO2	4%	.	105*	44*	?
COc1ccc(-c2nc(C)c(CCNC(=O)C(=O)Nc3cc(C)cc(C)c3)s2)cc1OC	-4%	.	.	.	.
O=C(Nc1nc(-c2ccc(Cl)s2)cs1)c1cccs1	-15%	-109%	98*	30*	?
Cc1ccsc1C=Nc1c(C)n(C)n(-c2ccccc2)c1=O	-23%	0%	-17	4	-14%
CCN(c1ccccc1C(=O)O)S(=O)(=O)c1ccc2[nH]c(=O)[nH]c2c1	-5%	0%	3	-5	-13%
COc1ccc(C)cc1NS(=O)(=O)c1cc2c3c(c1)CC(=O)N3CCC2	3%	.	.	.	.
COc1cc(C2CC(=O)c3c([nH]c(C(=O)OCc4ccc(C)cc4)c3C)C2)cc(OC)c1OC (stereo unspecified)	-4%	.	.	.	.
SMILES	AmpC inh detg	NS1 function inh	Shiga toxin inh	CHX counter-1	AmpC no deterg	others
NNC(=O)c1cccc(COc2ccc3c(c2)CCC3)c1	3%	?	196*	206*	-6%
Cc1csc(NC(=O)c2sccc2C)n1	-2%	-1%	91*	59*	-29%
CCc1ccc(/C=C2/C(=O)NC(=O)N2C(C)=O)cc1	-7%	3%	24	37*	-21%
N#Cc1c(Cl)nsc1NN	-3%	.	70*	29*	1.4µM*
COc1cc(C)c(S(=O)(=O)NOCc2ccccc2)c(C)c1C	-2%	-92%	.	4	-22%
N#Cc1c(-c2ccc(Cl)cc2)ccn2nc(C3CCCCC3)nc12	-8%	8%	39	42*	-20%
COc1ccc(N2CCN(C(=O)CCc3c(C)nc4cc(-c5cccc(F)c5)nn4c3C)CC2)cc1	6%	.	.	.	.
CC1(C)Oc2ccc(C(=O)Nc3ccccc3)cc2N(CC#N)C1=O	2%	-5%	38*	18*	-32%
CC(C)(C)c1ccc(C(=O)NNc2ncnc3c2cnn3-c2ccccc2)cc1	-4%	.	.	.	.
COc1ccc(CNCC(=O)Nc2sccc2C#N)cc1	2%	4%	52*	13	-22%	CHX counter-2=2%
CCCCCN1CC(=O)N2Cc3[nH]c4ccccc4c3C[C@H]2C1=O	-2%	-2%	-7	8	48%
CC(=C1C(=O)c2ccccc2C1=O)N1CCN(c2ccc(F)cc2)CC1	7%	-3%	33*	14*	-36%
COc1cccc(CN=C2Nc3ccccc3CS2)c1	?	.	77*	54*	-40%
C=CCNc1sc(C(=O)c2ccccc2)c(N)c1-c1nc2ccccc2s1	-1%	-36%	73*	13	-57%	CHX counter-2=?
CC1(C)C(=O)OC(c2cccs2)C(C)(C)C1=O (stereo unspecified)	-2%	?	-16	-5	-2%
CCCC(=O)NC(=S)Nc1ccccc1F	3%	-30%	74	15*	-22%
N/C(=N\OS(=O)(=O)c1ccccc1)c1cccnc1	-3%	24%	-1	1	-19%
CCOC(=O)c1c(C)[nH]c(C)c1S(=O)(=O)NCCc1ccco1	-2%	3%	-2	-2	-26%
COc1ccc(C2N(C(=O)c3ccccc3)CCN2C(=O)c2ccc(C)cc2)cc1 (stereo unspecified)	?	1%	-5	-5	32%
COc1ccc(C(=O)Oc2ccc(/C=N/O)cc2)cc1	-13%	-99%	83*	74*	-39%
CCOC(=O)c1[nH]c(C)c(CCC(=O)NCc2ccc(C)cc2)c1C	20%	.	.	.	.
CCCC(=O)Nc1cnc(NC(=O)c2cccc(F)c2)cc1C	-1%	-1%	67*	4	-1%	CHX counter-2=1.6µM*
CCCN1C(=O)/C(=C/c2c(N3CCNC(=O)C3CC(=O)OC)nc3c(C)cccn3c2=O)SC1=S (stereo unspecified)	-7%	5%	-3	0	1%
O=c1c2ccccc2nc(SCc2cccc(F)c2)n1Cc1ccco1	?	-32%	56*	1	-29%	CHX counter-2=2%
CCN(CC)C(=O)C(=O)Nc1ccc(OCc2ccccc2)cc1	0%	-6%	23	14*	-4%[2.29 µM]
COc1ccc(C(=O)NCC(=O)OCC(=O)c2ccc3c(c2)NC(=O)CO3)cc1	1%	.	-4	2	-16%
